The list is not random: actives were taken first. Their share in the collection is about 5.3%.
IMPase cell inh: qHTS Assay for Identifying the Cell-Membrane Permeable IMPase Inhibitors | CHO-M1 cells, IP1 accumulation, HTRF TR-FRET ratio | inhibition (IP1 accumulation), % at 46.1 µM | 120,000 tested, under 10 active; active means well fitted curve in the direction sought with a large enough effect in the signal ratio, not every such curve was filed as active; inconclusive means small, poorly fitted or top-dose-only effect, or a change in a side signal; inactive means no such curve, though single readings can be large or run the other way; the % refers to the signal ratio;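 further: cells stimulated with carbachol in lithium chloride buffer; higher means more IMPase inhibition seen as more IP1 and lower FRET ratio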
Target sequence (P97697 whole entry, looked up): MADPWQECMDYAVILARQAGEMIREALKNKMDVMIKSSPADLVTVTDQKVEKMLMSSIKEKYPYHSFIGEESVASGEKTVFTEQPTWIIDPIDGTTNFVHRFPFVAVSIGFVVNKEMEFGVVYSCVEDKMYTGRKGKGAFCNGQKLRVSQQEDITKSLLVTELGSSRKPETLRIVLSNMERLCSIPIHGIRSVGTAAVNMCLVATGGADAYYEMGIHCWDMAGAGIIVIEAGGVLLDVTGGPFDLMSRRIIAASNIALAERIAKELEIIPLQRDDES
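In this qHTS, compounds (final up to 46 uM) act on CHO-M1 cells that are then activated through the M1 receptor with carbachol, in pH 7.4 buffer containing 50 mM LiCl, for 30 min. IP1 accumulation is quantified by the IP-One immunoassay.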
IMPase Li cell: qHTS Assay for Identifying the Cell-Membrane Permeable IMPase Inhibitors: Potentiation with Lithium; CHO-M1 cells, IP1 TR-FRET (IP-One), carbachol + lithium; Potency, µM (series often up to 59.4 µM), most hits filed as inhibitors; actives 0.35% (n = 210,000);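 further: IP1 builds up when IMPase is blocked and the TR-FRET signal falls; nearly all actives have a fitted effect of over 50% in size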
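CHO-M1, 2000 cells/well, 16–30 h culture; cpd + low Li+, 30 min 37C; lysis with d2-IP1/Eu-anti-IP1 Ab, 10 min RT; TR-FRET 665/620 ratio and 620 channel; AC50 via Hill.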
HPGD inh: qHTS Assay for Inhibitors of HPGD (15-Hydroxyprostaglandin Dehydrogenase). 15-hydroxyprostaglandin dehydrogenase [NAD(+)] (Homo sapiens), P15428. purified HPGD, NADH fluorescence kinetic, PGE2 substrate. actives 4.3% (n = 150,000). Potency, µM, hits mostly inhibitors; active means well fitted inhibition curve with a large enough effect, not every such curve was filed as active; inconclusive means small, poorly fitted or top-dose-only effect, or another doubt; inactive means no such curve, though single readings can be large or run the other way
Target sequence (P15428 whole entry, looked up): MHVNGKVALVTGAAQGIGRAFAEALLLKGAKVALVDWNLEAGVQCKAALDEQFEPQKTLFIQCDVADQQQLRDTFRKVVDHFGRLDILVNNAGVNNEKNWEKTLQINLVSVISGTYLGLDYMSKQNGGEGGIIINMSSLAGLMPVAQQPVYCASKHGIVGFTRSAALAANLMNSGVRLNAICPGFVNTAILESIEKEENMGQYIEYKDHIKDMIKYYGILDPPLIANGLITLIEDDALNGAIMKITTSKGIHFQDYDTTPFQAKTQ
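NADH formation kinetics: reaction with 30 uM PGE2 and 1 mM NAD+ (final), 20 nM enzyme, Tris-HCl pH 8 with Tween 20, after 15 min compound preincubation at room temperature. Fluorescence change, last versus first of five reads.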
15-hLO-2 inh: qHTS Assay for Inhibitors of 15-hLO-2 (15-human lipoxygenase 2); purified 15hLO-2, xylenol orange hydroperoxide absorbance; actives 0.56% (n = 110,000); AID 881, 2007; Potency, µM (top dose mostly 57.1 µM), actives largely listed as inhibitors; further: nearly all actives have a fitted effect of over 60% in size
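Enzyme 50 nM, AA 45 uM, 25 mM Hepes pH 7.5 + 0.01% Triton X-100; cpd preinc 15 min RT, rxn 90 min RT; stop/detect with 200 uM XO + 300 uM Fe(II) in 50 mM H2SO4, 30 min; A573/A405.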
ALOX12 inhib: qHTS Assay for Inhibitors of 12-hLO (12-human lipoxygenase); purified 12-hLO, xylenol orange hydroperoxide absorbance; Polyunsaturated fatty acid lipoxygenase ALOX12 (Homo sapiens), P18054; actives 0.12% (n = 150,000); Potency, µM (highest dose often 57.1 µM), actives largely listed as inhibitors; further: nearly all actives have a fitted effect of over 55% in size
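Purified human 12hLO (150 nM final) was preincubated with compounds for 15 min at room temperature in 25 mM Hepes pH 7.0, 0.01% Triton X-100, then reacted with 40 uM arachidonic acid for 30 min. Hydroperoxide was detected with ferrous iron/xylenol orange.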
PNC assembly inh: High Content Assay for Compounds that inhibit the Assembly of the Perinucleolar Compartment; PC3M PTB-GFP, PNC prevalence imaging, 16 h; hits give low values; AID 2417, 2010; actives 3.1% (n = 140,000); activity change (PNC), negative = inhibition, % at 10 µM;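 active means readout at or below -70, meaning at least 70% loss of cells showing the perinucleolar compartment, a nuclear body marking cancer cells; inconclusive means readout between -30 and a set limit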
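Compounds are pinned in duplicate onto adhered PC3M cells stably expressing GFP-tagged PTB and incubated 16 h at 37 C. Cells are then fixed, nuclei stained with Hoechst, and PNC-positive cells counted.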
Hits are given with their value; - = inactive; ? = inconclusive; . = no result given; [ ] = another dose, or the depositor's remark. Unless noted, the call rests on the fitted dose curve; in most records, active means well fitted curve in the direction sought with a large enough effect; inconclusive means small, poorly fitted or top-dose-only effect, or another doubt; inactive means no such curve, though single readings can be large; an effect the other way counts as inactive or inconclusive.

SMILES	IMPase cell inh	IMPase Li cell	HPGD inh	15-hLO-2 inh	ALOX12 inhib	PNC assembly inh
Oc1c(C(c2ccccc2)N2CCc3ccccc3C2)sc2ncnn12 (configuration not stated)	-	-	31.6µM	.	-	-
COc1cccc(/C=N/Nc2ccc(S(=O)(=O)O)cc2)c1O	-	-	31.6µM	-	-	-
COc1ccccc1N1C(=O)CC(Sc2n[nH]c(-c3cccc(C)c3)n2)C1=O (configuration not stated)	.	-	?	.	-	-
O=c1oc2ccccc2cc1O	.	-	18µM	-	-	.
Cc1cccc(N(CC(=O)NC2CCCCC2)C(=O)Cn2nnc(-c3ccc(C)o3)n2)c1	.	-	.	.	.	.
Cc1noc(C)c1-c1nc(NCc2cccs2)c2ccccc2n1	.	-	.	-	.	.
O=C(Cc1cccs1)Nc1nnc(Cc2ccccc2)s1	-	-	-	.	-	-
COC(=O)C(OC(=O)c1ccc(OC)cc1)C(=O)OC	-	-	-	.	-	-100.0
CC(=O)Oc1ccc(OC(C)=O)c(SCCCCCN2CCOCC2)c1	-	-	17.8µM	-	-	-
COc1ccc(Cc2nnc(N)s2)cc1OC	-	-	32µM	.	-	-
COc1cccc(C(c2sc3nc(C)nn3c2O)N2CCc3ccccc3C2)c1 (configuration not stated)	-	-	11.2µM	-	-	-
COCCNC(=O)c1ccc(C(=O)C(=O)c2ccccc2)cc1	.	-	14µM	.	-	-
Cc1nc(NC(=O)c2ccc([N+](=O)[O-])cc2Cl)sc1C(=O)N(C)C	.	-	14µM	.	-	-
Cc1ccc2c(CSc3nnc(N)s3)cc(=O)oc2c1	-	-	20µM	-	-	-
CS(=O)(=O)N(CC(=O)NCc1ccccc1)C1CCCCC1	-	-	-	.	-	?
CCOC(=O)c1c(C)[nH]c(C(=O)COC(=O)CNC(=O)c2ccc(Cl)cc2Cl)c1C	.	-	-	.	-	-
O=C(c1cc2ccccc2cc1OCC(O)CN1CCCCC1)N1CCCCC1 (configuration not stated)	-	-	11µM	-	-	-
O=C(Nc1nnc(-c2ccc(F)cc2)s1)C1CCN(S(=O)(=O)c2ccc(Cl)cc2)CC1	.	7.9µM	-	.	-	-
Cc1ccc(-n2c(C)cc(C(=S)N3CCOCC3)c2C)cc1C	-	-	5.01µM	.	-	-
Cc1cc2nnc(SCC(=O)OC(C)C)n2c2ccccc12	-	-	-	-	-	-
Cn1nnc2cc(C(=O)Nc3ccccc3)ccc21	.	-	.	.	.	.
O=C1NC2(CCCCC2)NN1c1ccccc1	-	-	-	?	3.98µM	-
CC1CCCC(NC(=S)NC(=O)c2cncc(Br)c2)C1C (configuration not stated)	.	-	-	.	-	-
CCOC(=O)C1CCN(C(=O)COc2cccc(C)c2)CC1	-	-	-	-	-	-85
S=c1[nH]nc(C2CCCCC2)n1/N=C/c1ccco1	.	-	?	.	-	-
SMILES	IMPase cell inh	IMPase Li cell	HPGD inh	15-hLO-2 inh	ALOX12 inhib	PNC assembly inh
Cc1ccc(S(=O)(=O)/N=C2/C=C(Sc3ncn[nH]3)C(=O)c3ccccc32)cc1	.	-	0.89µM	.	?	-
CC1(C)CC(=O)C(C=NCCCO)=C(O)C1	-	-	-	-	-	-87
O=C(NCCc1c[nH]c2ccccc12)C(F)(F)F	-	-	-	-	-	-
O=C(O)c1cc2ncc(CCO)cn2n1	.	-	.	.	.	.
O=c1[nH]c2cc3c(cc2cc1C(c1nnnn1Cc1ccccc1)N1CCCc2ccccc21)OCO3 (configuration not stated)	-	-	-	.	-	-118.9
CCCCCCCCCCCCCCC(C(=O)O)C(O)(CC(=O)OC)C(=O)O (configuration not stated)	.	-	16µM	?	-	.
COc1cccc(C2(c3cccc(OC)c3)CC2C(=O)Nc2ccccc2Cl)c1 (configuration not stated)	-	-	-	.	-	-82
CCOC(=O)CC(=O)N/N=C/c1c(N)n(C)c(=O)n(C)c1=O	.	-	.	.	.	.
COCCn1c(=O)c(-c2cn(C)c3ccccc23)nc2cnc(N3CCNCC3)nc21	.	-	.	-	.	.
[O-][n+]1c2c(c3c4non(O)c4ccc31)CCCC2	-	-	7.9µM	?	-	-
NCc1nnn(Cc2ccccc2)c1N	.	-	-	-[11.4 µM]	-[11.4 µM]	.
O=C(CN1CCCc2ccccc21)NCCc1ccc(F)cc1	.	-	.	.	.	.
CC(C)CCn1c(SCc2ccc(Cl)cc2)nc2c1c(=O)[nH]c(=O)n2C	-	-	25µM	-	-	-
Clc1ccc2nnnc(-c3ccccc3)c2c1	.	-	-	.	-	-98
COc1ccccc1-c1cn[nH]c(=S)n1	-	-	22.4µM	?	?	-
COc1ccc(Nc2ccnc(Nc3ccc(OC)cc3)n2)cc1	.	-	-	.	-	-93
CCNC(=O)NC(=O)COC(=O)CCCc1nc2ccccc2s1	.	-	.	.	.	.
Cc1nn2c([nH]c(=O)c3ccccc32)c1C=O	-	-	15.8µM	-	-	-
Cc1ccc(-c2nc(C)sc2CC(=O)Nc2cccc(C)c2C)cc1	-	.	.	.	-	?
CCO[C@H]1OC(C(=O)N2CCN(C)CC2)=C[C@@H](C)[C@@H]1CCCO	.	-	.	.	.	.
O=C1c2ccccc2C(=O)c2c1ccc1c(=O)n(-c3ccccc3)[nH]c21	.	-	-	.	-	?
O=C(COC(=O)Cc1ccsc1)NCC1CCCCC1	-	-	-	-	-	-89.7
Cc1c(NC(=S)NC(=O)C(C)(C)C)cccc1[N+](=O)[O-]	-	-	-	.	-	?
CC1CCN(C(=O)CCCOc2cc(=O)n(C)c3ccccc23)CC1	-	-	7.94µM	-	-	?

Bioassay records (PubChem BioAssay)
